Molecules are shown by their SMILES. Results filed as inconclusive are left out. The source made the active and inactive calls. The call rests on the fitted dose curve; in most records, active means well fitted cell-killing curve with a large enough effect; inconclusive means small, poorly fitted or top-dose-only effect, or effect the other way; inactive means no such curve, though single readings can be large or run the other way.
Potency means the concentration at half of the fitted maximal effect.

The assay in a line: Quantitative High-Throughput drug screen in 47 multiple myeloma cell lines against the NCATS MIPE library collection: MMM1_PLB cell viability assay (AID 1918976). Further: nearly all actives have a fitted effect of over 35% in size. Particulars: MMM1 myeloma cells viability, CellTiter-Glo, 48 h; series mostly up to 45.8 µM. A digest of the protocol: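 ATP-based luminescence (CellTiter-Glo, 5 min RT incubation) quantified surviving cells following two days' treatment with MIPE 4.0 agents at 37 °C, 5% CO2.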
For orientation: Cellular ATP, detected with luciferase, serves as a proxy for viable cell number.
In the case of `CS(=O)(=O)N(Cc1ccco1)CC(O)Cn1c2ccccc2c2ccccc21` (centres undefined), the Potency is 20.9 µM (active).

Take `COCCOc1nc(-c2ccc(Cl)c(Cl)c2)n(-c2ccc(NC(=O)CCl)cc2)n1`: the Potency is 16.6 µM (active).

Consider `C[C@H](NC(=O)c1sccc1OCc1ccc(Cl)cc1)c1ccccc1`, for which the Potency is 16.6 µM (active).

As for `NC(=O)c1cccc(-c2cc(Nc3ccc(OC(F)(F)F)cc3)ncn2)c1`, the Potency was 20.9 µM (active).

As to `CC1(C)CCC(CN2CCN(c3ccc(C(=O)NS(=O)(=O)c4ccc(NCC5CCOCC5)c([N+](=O)[O-])c4)c(Oc4cnc5[nH]ccc5c4)c3)CC2)=C(c2ccc(Cl)cc2)C1`, the Potency is 0.166 µM (active).

Consider `O=C(Nc1cccc(Br)c1)c1cccc(S(=O)(=O)N2CCCCCC2)c1`, for which the Potency is 18.7 µM (active).

Regarding `CNC(=O)c1ccccc1Sc1ccc2c(C=Cc3ccccn3)n[nH]c2c1`, the Potency is 20.9 µM (active).

As for `O=C(Nc1cc(Cl)cc2c1[nH]c1cnccc12)c1cccnc1`, the Potency is 11.8 µM (active).

For the compound `O=C1NC(=O)C(=Cc2ccc3nccnc3c2)S1`, the Potency was 8.12 µM (active).

Take `CCCCCNC(=O)N1CCC(CN(Cc2ccc(Cl)cc2)Cc2ccc([N+](=O)[O-])s2)C1` (centres undefined): the Potency is 20.9 µM (active).

As for `Cc1ccccc1C(C(=O)NC1CCCCC1)N(C(=O)Cn1ccnc1C)c1cccc(F)c1` (centres undefined), the Potency was 10.5 µM (active).

Regarding `O=c1cc(CN2CCOCC2)occ1OCCCCCSc1ccnc2cc(C(F)(F)F)ccc12`, the Potency is 16.6 µM (active).

With `O=C(N[C@@H](c1ccccc1)[C@@H]1CCCCN1)c1cccc(C(F)(F)F)c1Cl`, the Potency is 1.32 µM (active).

For `COc1cccc2c1CCCC2CCCN1CCN(C2CCCCC2)CC1` (centres undefined), the Potency was 14.8 µM (active).

The record behind these values is PubChem BioAssay (NCATS).
